Test results: PubChem BioAssay (NCI)
Compounds without any hit were thinned out: in the full panel of roughly 83,000, 20% have a hit.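 Single-concentration screen, 48 h exposure, 96-well plates. Endpoint: percent growth. Below 10 = active.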 Values without a mark were called inactive. Activity calls are given as the source filed them.

How the values were obtained:
Experiment in all cases: NCI-60 one-dose screen, 48 h (100 = growth as untreated, 0 = no growth, -100 = all killed)
Details in all cases: 10 µM unless noted
[1] = system: NCI-H23 lung
[2] = system: NCI-H226 lung
[3] = system: NCI-H322M lung
[4] = system: HOP-62 NSCLC
[5] = system: NCI-H460 lung
[6] = system: HOP-92 NSCLC
[7] = system: NCI-H522 lung
[8] = system: A549/ATCC NSCLC
[9] = system: 786-0 renal
[10] = system: COLO 205 colon
[11] = system: DU-145 prostate
[12] = system: K-562 leukemia
[13] = system: MALME-3M melanoma
[14] = system: MDA-MB-231 breast
[15] = system: RXF 393 renal
[16] = system: SF-268 CNS
[17] = system: SF-295 CNS
[18] = system: SF-539 CNS
[19] = system: UACC-257 melanoma
[20] = system: M14 melanoma

SMILES	growth [1]	growth [2]	growth [3]	growth [4]	growth [5]	growth [6]	growth [7]	growth [8]	growth [9]	growth [10]	growth [11]	growth [12]	growth [13]	growth [14]	growth [15]	growth [16]	growth [17]	growth [18]	growth [19]	growth [20]
CC(C)(C)n1cc(-c2ccnc(NCCCNS(=O)(=O)c3ccc(C(F)(F)F)cc3)c2)c(-c2cccc(O)c2)n1	37.8%	42%	35.1%	54.8%	-48.5% (active)	22.7%	-13.3% (active)	21.5%	-17.3% (active)	-59.1% (active)	46.3%	3% (active)	-18% (active)	1.39% (active)	-3.46% (active)	36.3%	1.72% (active)	19.8%	17.2%	1.32% (active)
COc1ccc(-c2[nH]nc(N)c2-c2cc(OC)c3c(c2)OCO3)cc1	63.4%	84.9%	92.9%	59.8%	33.1%	69.7%	-21% (active)	52%	77.6%	61.3%	92.3%	22.4%	46.9%	43%	95.9%	64.9%	53.9%	59.3%	79.3%	22.1%
C=C1C(=O)O[C@H]2[C@H]1CC/C(Cn1cc(-c3cccc(Cl)c3)nn1)=C\CC[C@@]1(C)O[C@@H]21	-35% (active)	-57.9% (active)	66.2%	-38.4% (active)	16.6%	-73.2% (active)	-74.4% (active)	31%	-83.9% (active)	-79.5% (active)	-99.4% (active)	0.665% (active)	-77.3% (active)	-54.1% (active)	-88.4% (active)	-47.9% (active)	72.4%	-76.7% (active)	–	-56.4% (active)
NC1=NC(SCc2ccccc2CCl)c2ncn(Cc3ccccc3CCl)c2N1 (stereo not drawn)	70.8%	60.2%	80.8%	74.5%	80.7%	24%	-92% (active)	80.3%	64.2%	43.9%	64%	21.9%	19.4%	47.5%	-4.55% (active)	54.9%	101%	69.4%	42.5%	40%
O=C1NN(C(=O)c2ccc(Cl)cc2)C(c2ccccc2)=N/C1=C\c1ccc(F)cc1	84%	92.1%	89.7%	99.1%	94.6%	83.5%	96.5%	87.5%	76.5%	109%	112%	83.2%	85.6%	68%	84.2%	105%	72.9%	84.8%	102%	86.2%
COC(=O)[C@]12CC[C@@H](C)[C@H](C)[C@@H]1C1=CC[C@@H]3[C@@]4(C)C(C=O)=C[C@@](C)(COC(=O)c5ccco5)[C@@H]4[C@H](O)C[C@@]3(C)[C@]1(C)CC2	-13.5% (active)	-41.5% (active)	33.1%	-7.36% (active)	-59.6% (active)	-54.7% (active)	-47.9% (active)	7.92% (active)	-22.9% (active)	-78.6% (active)	-74.3% (active)	2.92% (active)	-63.6% (active)	-47.4% (active)	-63% (active)	2.92% (active)	-76.2% (active)	-62.6% (active)	–	-23.3% (active)
O=c1cc(Cc2ccc([N+](=O)[O-])cc2)[nH]c(=O)[nH]1	99.2%	107%	112%	93.3%	109%	96.1%	90.5%	106%	98.9%	100%	119%	111%	99.9%	110%	109%	106%	122%	–	109%	104%
CCCOC(=O)n1cccc1	99%	104%	135%	94.3%	110%	97%	112%	96.8%	98.5%	107%	108%	115%	147%	99%	102%	98.4%	122%	–	102%	101%
Cc1ccc(Nc2nnc(-c3ccc(Cl)cc3)o2)c(C)c1	84.4%	99.6%	102%	81.8%	97.1%	107%	41%	79.2%	89.3%	81.4%	93.5%	24.8%	62.1%	76.3%	93.8%	90.3%	80.7%	79%	87.8%	57.6%
Nc1nnc(-c2ccc3ccccc3c2O)o1	85.3%	94.8%	88%	89.8%	92.6%	83%	85.1%	93.5%	104%	99.5%	117%	93.5%	89.1%	92.4%	99.2%	94.8%	–	95.7%	102%	86.4%
CO[C@H]1NC(=O)N(S(=O)(=O)c2ccc(Cl)cc2)[C@@H]1OC	107%	131%	111%	93.1%	110%	114%	105%	98.2%	103%	108%	115%	93.2%	101%	108%	119%	102%	92.1%	98.7%	106%	115%
CCN(CC)CCCC(C)Nc1c2ccc(Cl)cc2nc2cc(OC)c(OC)cc12 (stereo not drawn)	21%	32.3%	0.383% (active)	32.3%	-31.6% (active)	-9.58% (active)	14.9%	4.12% (active)	38.6%	-33.6% (active)	22.6%	-16.4% (active)	-74.1% (active)	-34.3% (active)	-13.4% (active)	33.9%	44.5%	-87.9% (active)	46.9%	-73.7% (active)
N=C(N)c1ccc(-c2cc(Cl)cc(Cl)c2)cn1	97.6%	82.4%	94%	91.6%	96.9%	59.3%	90.1%	93.9%	95.3%	19.5%	99.5%	17.5%	95.8%	85.6%	41.5%	84.9%	98.2%	89.6%	102%	96.4%
C=CCn1c2ccccc2c2c3c(c4c5ccccc5n(CC=C)c4c21)C(=O)N(O)C3=O	24.2%	-97.9% (active)	52.8%	-1.11% (active)	8.86% (active)	77.2%	-62.5% (active)	37.7%	15.1%	56.5%	24.9%	27.3%	96.1%	39.4%	42.2%	33.7%	16.2%	2.86% (active)	–	17.2%
COc1ccc(NC(=O)CSc2nc(-c3ccc(OC)c(OC)c3)cc(-c3cc(OC)c(OC)c(OC)c3)n2)cc1	101%	108%	90.4%	106%	97.7%	76.8%	79.6%	95.7%	95.1%	82.5%	112%	95.7%	128%	91.9%	101%	102%	126%	–	111%	102%
COc1ccc(C(=O)N2NC(=O)/C(=C/c3ccc(F)cc3)N=C2c2ccccc2)cc1	92.2%	96.5%	92%	99.3%	104%	93.7%	93.3%	86.4%	78.9%	119%	113%	94.4%	91.4%	88.1%	94.5%	105%	80.4%	97%	99.3%	87.2%
